# Out of some 66,000 compounds screened, about 960 (1.5%) showed an effect of 50% or more. The sample as a whole holds a higher share of strong results than the screen did.
# Test system: Trypanosoma brucei
# Test: Trypanosoma brucei 72 hour study
# Type: functional, organism-based
# Design: scale not given: in the data most compounds retested in dose-response had high values
smiles,measurement,setting,value
Cc1nnc2n1CCN(C(=O)CN(C)Cc1ccccc1)C2,Percent Effect,"30.3 µM, […]",-14.91%
O=C(NCC1CCOCC1)[C@@H]1CC[C@@H]2[C@@H](CCN2Cc2ccncc2)O1.O=C(O)C(F)(F)F.O=C(O)C(F)(F)F,Percent Effect,"30.3 µM, […]",-62.66%
CCc1noc(CCC(=O)N[C@@H]2CC[C@@H](n3ccnc3C)[C@@H]2O)n1,Percent Effect,"30.3 µM, […]",-7.313%
O=C(O)C(F)(F)F.c1coc(CN2CCO[C@H]3[C@H](OCC4CC4)CC[C@@H]32)c1,Percent Effect,"30.3 µM, […]",0.4404%
Oc1ccc(Br)c(CNc2cccc(-c3nnc[nH]3)c2)c1,Percent Effect,"30 µM, 30.03 µM",56.16%
Oc1c(F)cc(CNc2cccc(-c3nnc[nH]3)c2)cc1F,Percent Effect,"30 µM, 30.03 µM",-51.33%
c1cc(NCc2ccsc2)cc(-c2nnc[nH]2)c1,Percent Effect,"30 µM, 30.03 µM",-50.24%
CCCc1nc2c(c(C)c(C)n2Cc2ccccn2)c(N)c1CC,Percent Effect,"30.3 µM, […]",99.32%
CCCc1nc2c(c(C)c(C)n2Cc2ccncc2)c(N)c1CC,Percent Effect,"30.3 µM, […]",11.66%
CCCc1nc2c(c(C)c(C)n2Cc2cccnc2)c(N)c1CC,Percent Effect,"30.3 µM, […]",26.57%
COc1cccc(-c2noc(C3CCN(Cc4ccc(C)cc4)C3)n2)c1.Cl (stereo unspecified),Percent Effect,"30.3 µM, […]",4.598%
Cc1nc(=O)c2ccccc2n1C1=CCN(CC(=O)N2CCCC2)CC1,Percent Effect,"30.3 µM, […]",9.131%
COc1cc(C(=O)N2CCCS2(=O)=O)cc(Cl)c1OC,Percent Effect,"30 µM, 30.03 µM",-12.01%
COc1ccc(C(=O)N2C[C@@H](CN3CCCCC3)[C@@H](CO)C2)cc1Cl,Percent Effect,"30 µM, 30.03 µM",22.63%
CCN1CCC2(CC1)OCCN2C(=O)c1cc(Cl)c(OC)c(Cl)c1.Cl,Percent Effect,"30 µM, 30.03 µM",89.37%
COCC1CC2(CCN(C(=O)c3ccc(OC)c(Cl)c3)CC2)CO1 (stereo unspecified),Percent Effect,"30 µM, 30.03 µM",-6.719%
CCN1CCC2(CC1)OCCN2C(=O)c1ccc(OC)c(Cl)c1.Cl,Percent Effect,"30 µM, 30.03 µM",50.46%
CCCOc1c(Cl)cc(C(=O)N2CCOC23CCN(C)CC3)cc1Cl,Percent Effect,"30 µM, 30.03 µM",-15.42%
COc1ccc(-c2cc3nn(CC(=O)NC(C)C)c(=O)n3c(C)n2)cc1,Percent Effect,"30 µM, 30.03 µM",-13.21%
Cc1cc(C)cc(CN2CCN(Cc3cccc(CCN)c3)CC2=O)c1,Percent Effect,"30 µM, 30.03 µM",35.33%
CCc1cc(CN2C[C@H]3CC[C@@H]2CN(C2Cc4ccccc4C2)C3)on1,Percent Effect,"30 µM, 30.03 µM",10.13%
Cc1nnc(CN2CCCC2c2ccsc2)o1 (stereo unspecified),Percent Effect,"30.3 µM, […]",-40.61%
Cc1nnc(CN2CCCC2c2ccc(Cl)c(Cl)c2)o1 (stereo unspecified),Percent Effect,"30.3 µM, […]",3.085%
Cc1nnc(CN2CCCC2c2ccc(C(C)(C)C)cc2)o1 (stereo unspecified),Percent Effect,"30.3 µM, […]",86.15%
Cc1ccc(CN(CCCn2ccnc2)Cc2cc(F)ccc2F)s1.O=C(O)CC(O)(CC(=O)O)C(=O)O,Percent Effect,"30.3 µM, […]",-12.95%
Cc1ccccc1-n1cnnc1SCC(=O)NCC1CCCO1 (stereo unspecified),Percent Effect,"30 µM, 30.03 µM",-21.19%
Cc1ccccc1-n1cnnc1SCCOCC1CCCO1 (stereo unspecified),Percent Effect,"30 µM, 30.03 µM",-22.78%
Cc1ccccc1-n1cnnc1SCC1CCCCO1 (stereo unspecified),Percent Effect,"30 µM, 30.03 µM",69.07%
O=C(CCc1cccs1)N1CCCC(n2ccnc2)C1 (stereo unspecified),Percent Effect,10 µM,-23.55%
same,Percent Effect,"30.3 µM, […]",37.83%
Cc1cc(NC(=O)N2CCCC2C(C)(C)O)c2ncccc2c1 (stereo unspecified),Percent Effect,"30 µM, 30.03 µM",-36.24%
Cc1cc(NC(=O)NC2CCN(C(C)C)CC2)c2ncccc2c1,Percent Effect,"30 µM, 30.03 µM",56.47%
Cc1cc(NC(=O)N2CCCC2C(=O)NC2CC2)c2ncccc2c1 (stereo unspecified),Percent Effect,"30 µM, 30.03 µM",-28.65%
Cl.c1cn(-c2cncc(C3CCNCC3)n2)cn1,Percent Effect,"30.3 µM, […]",-40.04%
CN(C)C(=O)CN1CCC2(COCc3cnc(-c4cccnc4)nc32)C1.O=C(O)C(F)(F)F.O=C(O)C(F)(F)F (stereo unspecified),Percent Effect,"30.3 µM, […]",-72.36%
CN(C)C(=O)c1n[nH]c2c1CN(CC1CCCCC1)C2.O=C(O)C(F)(F)F.O=C(O)C(F)(F)F,Percent Effect,"30.3 µM, […]",-36.34%
N#Cc1c(Cl)nsc1N1CCN(CC2CC2)CC1,Percent Effect,"30.3 µM, […]",-23.59%
CC(C)(C)CCN1CCN(c2snc(Cl)c2C#N)CC1,Percent Effect,"30.3 µM, […]",100.4%
N#Cc1c(Cl)nsc1N1CCN(CC2CCCCC2)CC1,Percent Effect,"30.3 µM, […]",100.2%
CC(=O)N1CCN(CCNc2snc(Cl)c2C#N)CC1,Percent Effect,"30 µM, 30.03 µM",1.028%
CC(=O)N1CCN(C(=O)CCNc2snc(Cl)c2C#N)CC1,Percent Effect,"30 µM, 30.03 µM",-13.74%
N#Cc1c(Cl)nsc1NCc1ccc(N2CCC(CO)CC2)cc1,Percent Effect,"30 µM, 30.03 µM",-28.26%
CC(C)COCC1CN(C(=O)c2cscn2)Cc2ncn(C)c21.O=C(O)C(F)(F)F (stereo unspecified),Percent Effect,"30.3 µM, […]",-83.42%
CN(C)CCOCc1cncc2c1CCN(Cc1ccccn1)C2.O=C(O)C(F)(F)F.O=C(O)C(F)(F)F.O=C(O)C(F)(F)F,Percent Effect,"30.3 µM, […]",-28.23%
Cc1nc(CN2CC[C@H]3[C@@H]2CCC(=O)N3c2cnn(C)c2)cs1.O=C(O)C(F)(F)F,Percent Effect,"30.3 µM, […]",-10.95%
Cc1ccc(CN(CCCn2ccnc2)Cc2c[nH]nc2C(C)(C)C)s1.O=C(O)CC(O)(CC(=O)O)C(=O)O,Percent Effect,"30.3 µM, […]",-172%

# From ChEMBL document CHEMBL3988442, “University of Dundee, Small-Polar-MMV Screening Library” (2021)
